Screening data: PubChem, Broad Institute
Not all results are given here.
aSyn 5UTR act = Activators via SNCA 5'UTR binding, MLPCN; activity score, % (tested at 7.5 µM), hits read low; alpha-synuclein 5'UTR reporter, activators screen; AID 1814, 2009; 300,000 compounds, 7.1% hits; in the data active = activity score below about -60%
Active calls of the source: *.

How did CCCC(=O)Nc1ccc(-c2csc(N/N=C\c3ccncc3)n2)cc1 do in these assays?
aSyn 5UTR act: -116.3*

How did COc1ccc(C(=O)Nc2ccc3nc(C)c(C)nc3c2)cc1 do in these assays?
aSyn 5UTR act: -86.9*

What do the screens show for `COc1cccc(CSc2nc3ccccc3[nH]2)c1`?
aSyn 5UTR act: -144.3*

What do the screens show for `O=C1Nc2ccccc2/C1=N/c1sc2c(c1C(=O)NCCc1ccccc1)CCCC2`?
aSyn 5UTR act: -86.8*

How did CCOc1cccc2cc(C(=O)NCCC3=CCCCC3)c(=O)oc12 do in these assays?
aSyn 5UTR act: -95.0*

Results for Cc1cc(NC(=O)C(=O)c2cn(C)c3ccccc23)no1 ?
aSyn 5UTR act: -71.7*

How did Cc1ccc(C(=O)Cn2c(=N)n(N)c3ccccc32)cc1 do in these assays?
aSyn 5UTR act: -166.0*

What do the screens show for `COc1cccc(/C=N/Nc2snc(SC)c2C#N)c1O`?
aSyn 5UTR act: -157.1*

How did CCOC(=O)c1ccc(-c2cccc(C(F)(F)F)c2)nc1C do in these assays?
aSyn 5UTR act: -122.3*

How did O=C1C(N2CCOCC2)=C(n2nnc3ccccc32)C(=O)c2ccccc21 do in these assays?
aSyn 5UTR act: 44.1

Results for CCS(=O)(=O)Nc1ccc(C2=NN(C(=S)Nc3ccccc3)C(c3ccco3)C2)cc1 (centres undefined) ?
aSyn 5UTR act: -80.5*

Results for O=C(N/N=C/C=C/c1ccccc1)c1cc2c(ccc3ccccc32)o1 ?
aSyn 5UTR act: -80.0*

What do the screens show for `CCc1nnc(NC(=O)c2sc3nc4c(cc3c2N)CCCCC4)s1`?
aSyn 5UTR act: -138.4*

How did CCN1CCN(c2cc(C)c3cc(NC(=O)c4ccc(Br)o4)ccc3n2)CC1 do in these assays?
aSyn 5UTR act: -84.5*

Results for O=C(Nc1ccc2c(c1)nc1n2CCN(Cc2ccccc2)C1)c1cccs1 ?
aSyn 5UTR act: -91.4*

Results for C=CCOc1c(Br)cc(/C=N/Nc2ccc(C(=O)O)cc2)cc1OCC ?
aSyn 5UTR act: -123.1*

What do the screens show for `Cc1cc(NC(=O)Nc2ccc3c(ccn3C)c2)sn1`?
aSyn 5UTR act: -120.8*

How did Fc1ccc(OCc2nc3ccccc3s2)cc1 do in these assays?
aSyn 5UTR act: -178.3*

How did COc1ccc(C(=O)NCCn2ccc3ccccc32)c(OC)c1 do in these assays?
aSyn 5UTR act: -89.8*

How did Cc1c(C(=O)NNC(=S)Nc2cccc(Cl)c2)nnn1-c1ccccc1 do in these assays?
aSyn 5UTR act: -68.8*

How did Oc1ccc(-c2csc(Nc3ncccn3)n2)c(O)c1 do in these assays?
aSyn 5UTR act: -165.4*

Results for COc1ccccc1NC(=O)N1CCC(c2nc3cc(C)c(C)cc3[nH]2)CC1 ?
aSyn 5UTR act: 74.3

What do the screens show for `O=C(NC1=NCCS1)c1ccc(OCC2CCCO2)cc1` (centres undefined)?
aSyn 5UTR act: -77.0*

What do the screens show for `O=C(Nc1nc2c(F)c(F)c(F)cc2s1)c1ccco1`?
aSyn 5UTR act: -178.7*

How did Nc1ccccc1Nc1cc(-c2ccccc2)[nH]n1 do in these assays?
aSyn 5UTR act: -170.7*

What do the screens show for `CC1(C)CC(=O)c2ccc(OCc3ccc([N+](=O)[O-])cc3)cc2O1`?
aSyn 5UTR act: -150.9*

Results for Cn1c(SCc2ccccc2F)nnc1-c1cnccn1 ?
aSyn 5UTR act: -186.6*

What do the screens show for `O=C(NC(=S)NCCc1ccccc1)c1ccccc1`?
aSyn 5UTR act: -115.4*

What do the screens show for `S=C(NCC1CCCO1)Nc1ccc(Cl)cc1` (centres undefined)?
aSyn 5UTR act: -72.2*

Results for Cc1noc(C)c1C(=O)Nc1nc2ccc(Cl)cc2s1 ?
aSyn 5UTR act: -82.5*

Results for COCC1CCCN(C(=O)c2cc(COc3cncc(Cl)c3)on2)C1 (centres undefined) ?
aSyn 5UTR act: -136.7*

What do the screens show for `C(=N\Nc1nc(-c2ccccc2)cs1)/c1cccnc1`?
aSyn 5UTR act: -338.9*

How did Cc1cc(C(=O)COc2ccccc2C(N)=O)c(C)n1C1CC1 do in these assays?
aSyn 5UTR act: -76.2*

How did COc1ccc(-c2noc(CSc3ccccc3)n2)cc1OC do in these assays?
aSyn 5UTR act: -113.5*

How did COc1ccc(C)c2sc(=NC(=O)c3ccccc3)n(C)c12 do in these assays?
aSyn 5UTR act: -265.6*

How did Cc1ccccc1NC1=C(Cl)C(=O)N(C2CCCCC2)C1=O do in these assays?
aSyn 5UTR act: -132.8*

How did CC1CCCC(C)N1C(=O)c1cc(-c2ccc3c(c2)OCO3)on1 (centres undefined) do in these assays?
aSyn 5UTR act: -131.3*

What do the screens show for `Cc1cc2nnc(SCC(=O)NCc3ccco3)n2c2ccccc12`?
aSyn 5UTR act: -184.1*

What do the screens show for `Cc1ccc(O)c(NC(=O)CCC2CCCCC2)c1`?
aSyn 5UTR act: -152.0*

What do the screens show for `Cc1[nH]nc(Nc2ccc(C(C)C)cc2)c1[N+](=O)[O-]`?
aSyn 5UTR act: -150.9*

How did COc1ccccc1Nc1ncc(-c2cccs2)s1 do in these assays?
aSyn 5UTR act: -176.6*

Results for Cc1ccccc1Nc1cc(C)c2c(O)cccc2n1 ?
aSyn 5UTR act: -105.0*

Results for Cc1cccc(C(=O)Nc2ccc(C(=O)N3CCCCC3C)cc2)c1 (centres undefined) ?
aSyn 5UTR act: -84.0*

Results for O=C(Nc1ccc(Cl)cn1)c1cc2c(s1)-c1ccccc1OC2 ?
aSyn 5UTR act: -111.5*

What do the screens show for `O=C(Nc1cc(N2CCCCC2)ncn1)c1ccc(F)cc1`?
aSyn 5UTR act: -86.3*

How did CCCC(C)NC(=O)c1ccc(-c2ccccc2)cc1 (centres undefined) do in these assays?
aSyn 5UTR act: -108.6*

Results for COc1ccc2cc(-c3csc(-c4cccnc4)n3)ccc2c1 ?
aSyn 5UTR act: -250.9*

Results for CC(=O)Nc1ccc(S(=O)(=O)N(Cc2cc3ccc(C)cc3[nH]c2=O)CC2CCCO2)cc1 (centres undefined) ?
aSyn 5UTR act: 82.4

Results for c1cc(-c2cccs2)nc(-c2cccs2)c1 ?
aSyn 5UTR act: -103.9*

How did Nc1c(C(=O)Nc2ccccc2)sc2nc(-c3ccco3)ccc12 do in these assays?
aSyn 5UTR act: -176.1*

How did N#C/C(=C\c1c(N2CCN(c3ccccc3)CC2)nc2ccccn2c1=O)C(N)=O do in these assays?
aSyn 5UTR act: -71.2*

What do the screens show for `O=C(N/N=C/c1cc([N+](=O)[O-])ccc1Cl)c1cnccn1`?
aSyn 5UTR act: 81.1

Results for Cc1cc2ccccn2c1C(=O)Nc1ccc(Cl)cc1 ?
aSyn 5UTR act: -116.7*

How did COc1ccc(Cc2nnc(-c3ccccc3)o2)cc1 do in these assays?
aSyn 5UTR act: -94.1*

Results for O=C(Nc1ccc2ccccc2n1)c1ccccc1Br ?
aSyn 5UTR act: -146.2*

Results for O=C(/C=C/Nc1ccccc1Br)c1ccccn1 ?
aSyn 5UTR act: 114.3

Results for CC(=O)N(C)c1ccc(N=Nc2c(C)[nH]n(C(N)=S)c2=O)cc1 ?
aSyn 5UTR act: -112.5*

How did Cc1ccc(N/C=C(/C#N)c2ccsc2)cc1 do in these assays?
aSyn 5UTR act: -174.9*

What do the screens show for `O=C(OCC(=O)N1CCCC1)c1ccccc1O`?
aSyn 5UTR act: -84.7*

How did O=C(NCc1ccco1)c1sc2ccccc2c1Cl do in these assays?
aSyn 5UTR act: -114.2*

Results for O=C(Nc1ccc2cccnc2c1)c1ccc(Br)cc1 ?
aSyn 5UTR act: -64.6*

What do the screens show for `Cc1nc2cc(Nc3nnc(-c4ccccc4)c4ccccc34)ccc2n1C`?
aSyn 5UTR act: -109.6*

Results for CC(=O)c1c(C)[nH]c(C(=O)Nc2ccccn2)c1C ?
aSyn 5UTR act: -80.4*

Results for Oc1ccc(Br)cc1-c1ccnn1-c1ccccc1 ?
aSyn 5UTR act: -113.8*

How did CCCc1nnc(NC(=O)Nc2ccccc2OC)s1 do in these assays?
aSyn 5UTR act: -91.8*

How did Cc1ccc(NC(=O)Nc2cnc3ccccc3c2)cc1 do in these assays?
aSyn 5UTR act: -144.3*
